Data from PubChem BioAssay.

Tests used:
[1] = tested on: Human papillomavirus type 1a protein E7 (residues 44-93); test: small molecules binding HPV E7 44-93 – biochemical, small-molecule microarray, residues 44-93, 635 nm fluorescence, primary screen (AID 1108); details: fluorescence 635 nm, higher = more signal;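 further: E7 fragment applied at 1 µg/mL in TBST for 1 h at 4 C; score combines spot fluorescence with its signal to noise ratio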
[2] = hepatitis C replication reporter changes, two-sided – Huh7 cells, luciferase reporter, HCV replication inhibitor project, primary screen (AID 1109); details: Huh7 HCV replicon luciferase reporter, 48 h; higher = more signal;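 further: huh7 hepatoma cells harbouring a luciferase neomycin HCV replicon reporter; luciferase luminescence as measure of HCV replicon replication; test concentration not given here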
[3] = target: Left-right determination factor 2 (Homo sapiens) (UniProt O00292); test: small molecules binding LEFTY2 protein – biochemical, small-molecule microarray, 635 nm fluorescence scan, primary screen (AID 1110); details: higher = more signal
Sequence of Left-right determination factor 2 (Homo sapiens) (O00292 whole entry, looked up): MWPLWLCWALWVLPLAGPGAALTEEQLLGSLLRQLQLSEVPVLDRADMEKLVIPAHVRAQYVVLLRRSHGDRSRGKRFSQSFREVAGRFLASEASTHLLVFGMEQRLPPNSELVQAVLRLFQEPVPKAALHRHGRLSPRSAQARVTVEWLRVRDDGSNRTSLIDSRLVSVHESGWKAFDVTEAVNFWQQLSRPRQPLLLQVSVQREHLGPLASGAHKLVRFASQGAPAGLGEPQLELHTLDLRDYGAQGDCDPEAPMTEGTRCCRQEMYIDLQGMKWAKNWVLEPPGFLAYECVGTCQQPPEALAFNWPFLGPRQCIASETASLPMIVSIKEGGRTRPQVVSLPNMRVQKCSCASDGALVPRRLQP

[4] = target: Calmodulin-1 (Homo sapiens) (UniProt P0DP23); test: small molecules binding calmodulin-1 with EGTA – biochemical, small-molecule microarray, Cy5-labelled CALM1, profiling panel (AID 1111); details: Cy5-CALM1 binding fluorescence, higher = more signal;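 further: labelled calmodulin applied in Tris saline Tween buffer holding calcium plus EGTA and DTT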
[5] = target: Calmodulin-1 (Homo sapiens) (UniProt P0DP23); test: small molecules binding Ca-loaded calmodulin-1 – biochemical, small-molecule microarray, Cy5-labelled CALM1, plus calcium, artefact control for SMM control-protein annotation, profiling panel (AID 1112); details: Cy5-CALM1 binding fluorescence, higher = more signal;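 further: score merges spot fluorescence with signal to noise from triplicate slides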
[6] = probe aWnt5a binding to arrayed compounds – biochemical, biotinylated probe, 635/667 nm fluorescence, primary screen (AID 1113); details: small-molecule microarray, higher = more signal;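 further: score merges 667 nm fluorescence intensity with signal-to-noise per printed feature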
[7] = probe aShh binding to arrayed compounds – biochemical, biotinylated probe, 635/667 nm fluorescence, primary screen (AID 1114); details: small-molecule microarray, higher = more signal;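 further: probe is biotin-labelled aShh protein from a stem cell growth factor screen; measures binding of labelled protein to compounds printed on the slide; score merges feature fluorescence at 667 nm with signal-to-noise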
[8] = probe aNog binding to arrayed compounds – biochemical, biotinylated probe, 635/667 nm fluorescence, primary screen (AID 1115); details: small-molecule microarray, higher = more signal;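 further: probe is biotinylated aNog protein used at 0.15 µg/mL for 1 h at 4 C; z-score combines 667 nm fluorescence of each spot with its signal to noise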
[9] = target: Torsin-1A-interacting protein 1 (Homo sapiens) (UniProt Q5JTV8); test: compound microarray binding of lysate hLAP1 – cell lysate, small-molecule microarray, COS7 lysate, 635/667 nm fluorescence, primary screen (AID 1116); details: 635 nm fluorescence, higher = more signal
Sequence of Torsin-1A-interacting protein 1 (Homo sapiens) (Q5JTV8 whole entry, looked up): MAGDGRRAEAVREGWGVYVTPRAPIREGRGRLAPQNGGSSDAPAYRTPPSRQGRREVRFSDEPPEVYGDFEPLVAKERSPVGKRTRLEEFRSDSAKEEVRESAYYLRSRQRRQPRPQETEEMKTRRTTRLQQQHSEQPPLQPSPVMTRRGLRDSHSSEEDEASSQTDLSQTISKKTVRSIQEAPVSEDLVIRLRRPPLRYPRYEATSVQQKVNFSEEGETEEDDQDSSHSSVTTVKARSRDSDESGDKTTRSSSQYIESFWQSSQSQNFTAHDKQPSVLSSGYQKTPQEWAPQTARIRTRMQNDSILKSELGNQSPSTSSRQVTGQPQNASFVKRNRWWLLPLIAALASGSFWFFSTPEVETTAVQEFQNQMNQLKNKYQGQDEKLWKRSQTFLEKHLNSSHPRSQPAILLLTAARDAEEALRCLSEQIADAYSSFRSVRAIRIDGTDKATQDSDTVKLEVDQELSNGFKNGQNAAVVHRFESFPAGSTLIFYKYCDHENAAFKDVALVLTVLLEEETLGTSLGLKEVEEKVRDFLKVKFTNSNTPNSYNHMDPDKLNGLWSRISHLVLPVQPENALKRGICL

[10] = target: Alpha-bungarotoxin (Bungarus multicinctus) (UniProt P60615); test: compounds binding labelled alpha-BTX control protein – biochemical, small-molecule microarray, Alexa647 label, 635/667 nm fluorescence, artefact control for SMM control protein annotation, profiling panel (AID 1117); details: alpha-BTX-A647 binding fluorescence, higher = more signal
Sequence of Alpha-bungarotoxin (Bungarus multicinctus) (P60615 whole entry, looked up): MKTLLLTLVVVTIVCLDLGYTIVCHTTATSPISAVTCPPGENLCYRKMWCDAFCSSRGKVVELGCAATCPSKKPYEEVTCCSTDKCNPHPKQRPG

SMILES | composite z-score [1] | z-score [2] | composite z-score [3] | composite z-score [4] | composite z-score [5] | composite z-score [6] | composite z-score [7] | composite z-score [8] | composite z-score [9] | composite z-score [10]
COc1ccc(CCNC(=O)[C@@]2(Sc3ccc(C)cc3)CC(=O)N(Cc3ccccc3C(F)(F)F)[C@@H]2c2ccc(CO)cc2I)cc1 | 0.497 | -2.42 | -1.5 | 0.138 | 0.14 | -0.0792 | -0.0849 | 0.924 | 0.357 | 1.73
COC(=O)C1(CC(C)C)C=C2C(=C(c3ccccc3)C(=O)C2C)CN1 (stereo not given) | -0.518 | -1.33 | -0.844 | -0.0555 | 0.358 | 0.554 | 0.538 | 0.689 | 1.09 | -0.194
CO[C@H]1O[C@H](CO)[C@@H](OC(=O)Nc2ccccc2)[C@H](OC(=O)c2cc3ccccc3[nH]2)[C@H]1OC(=O)c1cc2ccccc2[nH]1 | 0.0679 | -2.05 | 0.165 | 0.204 | 0.47 | 0.0642 | 0.14 | -0.367 | 0.621 | 0.326
CCOC(=O)[C@@H]1CCCCN1C(=O)C(=O)OC | 0.5 | -0.583 | 0.449 | -0.499 | -0.305 | -0.0684 | -0.0904 | -0.158 | -0.274 | 0.154
C=CCN1C(=O)[C@]2(CCC(=O)OC(C)(C)C)N=C(c3ccc(OCCCO)cc3)O[C@@H]2c2ccccc21 | 0.841 | -2.91 | 0.272 | 1.23 | -0.0414 | -0.0441 | 0.131 | -0.292 | 0.423 | 1.38
O=C(Cc1ccccc1)[C@H]1C2C=CCCC(c3ccccc3)=C2CN1Cc1ccccc1 (stereo not given in full) | -0.75 | -0.576 | 0.174 | -0.185 | -0.354 | -0.0566 | -0.124 | 0.0326 | 0.163 | -0.0051
COC(=O)[C@@]1(Cc2ccc(OC)cc2)[C@H]2c3cc(C(=O)N(C)C)n(Cc4ccc(C)o4)c3C[C@H]2CN1C(=O)c1ccccc1 | 1.42 | -2.04 | -0.466 | 0.372 | -0.223 | 0.091 | 0.596 | 0.243 | 1.27 | 0.41
CCOC(=O)C[C@H]1[C@H](OC(=O)Cc2ccc3c(c2)OCO3)[C@@H](NC(=O)c2ccc3ccccc3n2)c2cc(OCCCO)ccc2N1C(=O)c1ccccc1 | 0.348 | -1.26 | -0.0499 | 0.179 | -0.564 | -0.0269 | -0.214 | 0.0589 | 0.49 | 0.611
COC(=O)C1=CC(CCCO)=CC(c2cccs2)N(C)C=C1C(=O)OC (stereo not given) | 0.0867 | -1.31 | -0.876 | 0.127 | 0.618 | -0.0981 | -0.165 | -0.0879 | 0.044 | 0.498
CC1CC/C=C\[C@H]2OC34C=CCN(c5ccc6ccccc6c5)C(=O)[C@H]3N(CCCO)C(=O)[C@@H]4C2C(=O)O1 (stereo not given in full) | -0.499 | 0.197 | -1.85 | -0.568 | -0.028 | -0.287 | -0.291 | -0.285 | -0.406 | -0.905
CCCCC=C[C@@H](NC(=O)OCc1ccccc1Cl)c1ccccc1 | 1.4 | -0.0468 | 0.39 | 1.35 | 1 | 1.08 | 1.97 | 3.06 | 0.28 | 0.922
CCC1=C2CN(Cc3ccccc3)[C@@H](C(=O)Cc3ccccc3)C2C=CCC1 (stereo not given in full) | 1.4 | -0.618 | 0.133 | -0.0133 | -0.429 | -0.124 | -0.211 | -0.185 | 0.0878 | 0.0601
CC(C)(C)OC(=O)CC[C@@]1(C(=O)NCC(O)CO)N=C(c2ccc(OCCCO)cc2)O[C@@H]1c1ccccc1CN=[N+]=[N-] (stereo not given in full) | 1.11 | -0.75 | -0.222 | 1.25 | 0.311 | -0.124 | 0.108 | 0.72 | 1.64 | 0.833
O=C1N(CCS(=O)(=O)c2ccccc2)c2ccccc2[C@H]2OC(c3ccc(OCCCO)cc3)=N[C@@]12Cc1ccccc1 | 0.474 | -0.733 | 0.949 | 1.27 | 0.517 | 0.0101 | 0.337 | -0.0321 | 2.03 | 1.66
CCOC(=O)C[C@H]1[C@H](OC(=O)c2cc3ccccc3oc2=O)[C@@H](NC(=O)c2ccc3ccccc3n2)c2cc(OCCCO)ccc2N1C(=O)Cc1ccc(OC)cc1 | 1.23 | -1.96 | 0.735 | 0.228 | -0.653 | 0.0297 | -0.0119 | -0.0428 | 0.726 | 0.981
COc1cc2c(cc1O)C(c1cccs1)N(Cc1cc3c(cc1Br)OCO3)CC2 (stereo not given) | 1.48 | -2.05 | 0.236 | 1.88 | 0.602 | -0.0286 | 0.23 | 1.03 | 1.14 | 2.08
CCOC(=O)C[C@H]1[C@H](OC(=O)c2ccc(C(=O)c3ccccc3)cc2)[C@@H](NC(=O)c2ccc(-c3ccccc3)cc2)c2cc(OCCCO)ccc2N1C(=O)Cc1ccc(OC)cc1 | 0.625 | -0.751 | 0.176 | 0.439 | -0.122 | -0.0236 | -0.214 | -0.468 | 0.759 | 0.355
CCCC[C@@H](O)C1=C(COc2ccccc2)C[C@H]2C(=O)N(Cc3ccccc3)C(=O)[C@H]2[C@H]1CO | 0.207 | -2.3 | 0.321 | 0.422 | -0.451 | -0.161 | -0.214 | -0.213 | 0.176 | 1.29

SMILES | composite z-score [1] | z-score [2] | composite z-score [3] | composite z-score [4] | composite z-score [5] | composite z-score [6] | composite z-score [7] | composite z-score [8] | composite z-score [9] | composite z-score [10]
COCCCNC(=O)[C@@]1(Sc2ccc(C)cc2)CC(=O)N(C2Cc3ccccc3C2)[C@@H]1c1ccc(CO)cc1 | 0.52 | -0.849 | -1.15 | -0.176 | -0.0232 | -0.227 | -0.2 | 0.551 | 0.423 | -0.715
O=C1OCCC=C[C@H]2OC34C=CCN(c5ccc6ccccc6c5)C(=O)[C@H]3N(CCCO)C(=O)[C@@H]4C12 (stereo not given in full) | -2 | -0.24 | -1.31 | -0.834 | -0.885 | -0.294 | -0.153 | 0.181 | -1.25 | -1.27
O=C1O[C@@H](c2ccccc2)[C@@H](c2ccccc2)N2[C@@H](c3ccc(O)cc3)[C@]3(C(=O)Nc4ccc(C#CCCO)cc43)[C@@H](C(=O)N3CCN(c4ncccn4)CC3)[C@H]12 | 0.99 | -0.671 | 0.787 | -0.587 | -0.948 | -0.512 | -0.232 | 0.498 | 0.255 | 0.101
C=CCNC(=O)[C@H]1[C@@H]2C(=O)O[C@@H](c3ccccc3)[C@@H](c3ccccc3)N2[C@@H](c2ccccc2OCCO)[C@]12C(=O)N(C(=O)OCCOC)c1ccc(C#CC3(O)CCCCCC3)cc12 | 1.25 | -2.88 | 0.371 | 1.09 | 0.647 | -0.0239 | 0.176 | -0.168 | 1.22 | 0.996
COC(=O)[C@@]1(Cc2ccc(F)cc2)[C@H]2c3cc(C(=O)N4CCCC4)n(Cc4ccc(C)c(F)c4F)c3C[C@H]2CN1C(=O)c1ccccc1 | -0.751 | -0.914 | -0.419 | 0.344 | 0.612 | -0.119 | -0.0813 | 0.935 | 0.65 | -0.106
COC(=O)c1c(CC[C@@H](CO)NC(=O)N2CCC[C@H]2Cn2cc(C3(O)CCCCC3)nn2)oc(C(C)=O)c1C(=O)OC | 1.33 | -0.172 | 0.562 | 0.624 | -0.712 | -0.275 | -0.0709 | 0.189 | 0.416 | 0.966
NC(=O)[C@@]1(Cc2ccccc2)COC(c2ccc(OCCCO)cc2)=N1 | 0.404 | 1.84 | -0.263 | 0.435 | 1.2 | -0.0179 | 0.46 | 0.959 | 0.381 | -0.0002
COc1cc(OC)c(C(O)C2C=CC3C(=O)N(Cc4ccccc4)C(=O)C3N2n2cnnc2)cc1Br (stereo not given) | 1.36 | -1.61 | -0.6 | 0.181 | 0.595 | 0.0173 | -0.131 | 0.665 | 0.781 | 0.871
C#Cc1cc2ccccc2oc1=O | -0.455 | -3.88 | -2.19 | -1.07 | -0.451 | -0.187 | 0.541 | -0.396 | -0.402 | -1.65
COC(=O)[C@@H]1N=C(c2ccc(OCCCO)cc2)O[C@@H]1C | 0.783 | 2.62 | 0.309 | -0.226 | -1.2 | -0.148 | 0.233 | -0.356 | 1.71 | -0.294
C=CC[C@H](OC(=O)Nc1ccc(SC)cc1)c1ccc(O)c2ccccc12 | 1.4 | -4.92 | 0.679 | 1.28 | 0.411 | -0.0819 | 0.23 | -0.134 | 0.986 | 1.78
CCCC=C(CCC)[C@@H](NS(=O)(=O)CC12CCC(CC1=O)C2(C)C)c1ccc(C(=O)OC)cc1 (stereo not given in full) | 1.33 | -0.197 | 0.306 | -0.057 | -0.654 | -0.165 | -0.373 | -0.289 | 0.159 | -0.362
COCCOC(=O)N1C(=O)[C@@]2(c3cc(C#CCCO)ccc31)[C@H](C(=O)Nc1nc3ccccc3s1)[C@H]1C(=O)O[C@H](c3ccccc3)[C@H](c3ccccc3)N1[C@@H]2c1ccc(O)cc1 | 1.16 | -1.65 | 1.09 | 0.999 | -0.237 | -0.0445 | 0.191 | 0.566 | 0.549 | 1.6
COC(=O)[C@@]1(Cc2ccccc2)[C@H]2c3cc(C(=O)N(C)C)n(Cc4ccc(C)o4)c3C[C@H]2CN1C(=O)c1ccccc1 | 0.946 | -2.49 | 0.0319 | 1.69 | 1.26 | 0.69 | 1.95 | 0.728 | 1.29 | 0.76
[N-]=[N+]=Nc1ccccc1[C@H]1OC(c2ccc(OCCCO)cc2)=N[C@@]1(Cc1ccccc1)C(=O)NCCN1CCOCC1 | 0.632 | -1.85 | 0.331 | 2.07 | 0.469 | 0.248 | 0.171 | -0.61 | 0.998 | 1.8
C=CCNC(=O)[C@@H]1[C@H]2C(=O)O[C@H](c3ccccc3)[C@H](c3ccccc3)N2[C@H](c2ccccc2OCCO)[C@@]12C(=O)Nc1ccc(C#CCCO)cc12 | -0.489 | -0.364 | 1.2 | 0.142 | -0.0836 | -0.147 | -0.273 | -0.0965 | 0.544 | 0.0913
CCCC[C@@H](O)C1=C(COC)C[C@H]2C(=O)N(Cc3ccccc3)C(=O)[C@H]2[C@H]1CO | 0.34 | -0.655 | 0.568 | -0.37 | -0.359 | 0.0102 | -0.345 | 0.116 | 0.515 | 0.516
